# Luc counter: blocks Kinase-Glo luciferase, a counter-screen artifact; Q27757; Potency, µM (top dose mostly 38.3 µM), without a hit: at the highest dose activity change, negative = inhibition, actives largely listed as inhibitors; hit rate 0.28% among 200,000; Kinase-Glo luciferase, ATP luminescence, 8 min; AID 1379; also: % is scaled to controls: 0 for no effect and ±100 for the full control effect; nearly all actives have a fitted effect of over 60% in size
#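 Kinase-Glo luciferase light output from ATP and luciferin was measured with 10 uM ATP, within the enzyme's linear range. Buffer: 50 mM imidazole pH 7.2, 50 mM KCl, 7 mM MgCl2, 0.01% Tween 20, 0.05% BSA; luminescence read after 8 min at ambient temperature.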
# SMN2 splice enh: increases expression of the SMN2 splice variant; HEK293 SMN2-luciferase splicing reporter, luminescence, 30-36 h; Potency, µM (highest dose often 46.1 µM), inactives show top-dose activity change, positive = activation, usual class: activators; hit rate 2.8% among 210,000; also: % of control where 0% means no effect; nearly all actives have a fitted effect of over 55% in size
#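 HEK293 cells carry an SMN2 […]–luciferase reporter in which exon 7 inclusion puts luciferase in frame. Cells were plated 10-12 h before compound addition, then incubated 30-36 h at 37C. ONE-Glo luminescence was read; sodium butyrate at 4.5 mM final served as control.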
# ELG1 genotox: inducers of genotoxicity in HEK293T ELG1-luciferase cells; HEK293T ELG1-luciferase reporter, luminescence, 16 h; Potency, µM (series often up to 46 µM), without a hit: at the top dose activity change, positive = activation, hits mostly activators; hit rate 1.3% among 330,000; also: % of control where 0% means no effect; nearly all actives have a fitted effect of over 60% in size
#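 Genotoxic stress is detected as increased luminescence from luciferase-tagged ELG1 in HEK293T cells, measured with ONE-Glo after a 16 hr treatment at 37 °C.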
# NPC1 prom act: activates the NPC1 promoter | Huh7 NPC1 promoter luciferase reporter, 24 h | Potency, µM (titrated, usually from 9.22 µM), without a hit: top-dose activation, most hits filed as activators | hit rate 2.4% among 320,000 | AID 485313; also: % of control where 0% means no effect; nearly all actives have a fitted effect of over 60% in size
#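 In 1536-well qHTS, Huh7 cells harboring an NPC1 promoter–luciferase construct received compound for 24 h; activation was quantified by luminescence following luciferase reagent addition.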
# Rab9 promoter act: activators of Rab9 promoter | hit rate 2.8% among 320,000 | Potency, µM (titrated, usually from 9.22 µM), inactives show at the top dose activation, negative = inhibition, usual class: activators | Huh7 Rab9 promoter-luciferase reporter, luminescence, 24 h; also: % of control where 0% means no effect; nearly all actives have a fitted effect of over 60% in size
#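 Measured in stably transfected Huh7 cells bearing a Rab9 promoter–luciferase construct: 24 h compound treatment at 37 °C, followed by luminescence detection.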
# FLuc counter: inhibits or activates purified firefly luciferase, miR-21 counter-screen; P08659; hit rate 6.9% among 360,000; AID 588342; purified FLuc, Km substrates, luminescence inhibition; Potency, µM (top dose mostly 57.5 µM), for inactives: top-dose activity change, negative = inhibition, hits mostly inhibitors;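 also: plate controls were vehicle for no effect and reference inhibitor for full effect; nearly all actives have a fitted effect of over 55% in size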
# Target sequence (P08659 whole entry, looked up): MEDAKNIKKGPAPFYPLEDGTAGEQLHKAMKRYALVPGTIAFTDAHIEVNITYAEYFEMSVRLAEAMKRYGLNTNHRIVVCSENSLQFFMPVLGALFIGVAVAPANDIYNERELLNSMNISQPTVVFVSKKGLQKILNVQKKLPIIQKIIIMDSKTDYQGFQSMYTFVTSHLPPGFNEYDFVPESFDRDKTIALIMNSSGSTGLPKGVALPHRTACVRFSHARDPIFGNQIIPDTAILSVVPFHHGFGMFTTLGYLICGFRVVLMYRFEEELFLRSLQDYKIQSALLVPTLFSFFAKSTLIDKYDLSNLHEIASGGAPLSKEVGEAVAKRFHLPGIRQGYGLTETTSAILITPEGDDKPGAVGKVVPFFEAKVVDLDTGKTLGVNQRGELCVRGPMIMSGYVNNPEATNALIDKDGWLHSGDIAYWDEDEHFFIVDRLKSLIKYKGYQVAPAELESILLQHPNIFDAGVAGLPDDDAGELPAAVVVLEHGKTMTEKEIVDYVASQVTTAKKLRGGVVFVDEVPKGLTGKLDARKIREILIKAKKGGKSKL
#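 Biochemical qHTS of compounds, final roughly 60 µM downward over six points, against 10 nM purified firefly luciferase using Km concentrations of substrates (10 uM D-luciferin, 10 uM ATP) in Tris acetate pH 7.5 buffer; luminescence output.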
# Starred values were filed as active, the others as inactive; ? = inconclusive; / = no result shown; [ ] = dose if it differs, or a comment. Sampled rows, rich in hits. Any-hit rate of the full collection: about 7.4%. Calls follow the shape of the dose curve; as a rule, active = well fitted curve in the direction sought with a large enough effect; inconclusive = small, poorly fitted or top-dose-only effect, or another doubt; inactive = no such curve, though single readings can be large; an effect the other way counts as inactive or inconclusive. Potency is read from the fitted curve at half-maximal effect.
SMILES,Luc counter,SMN2 splice enh,ELG1 genotox,NPC1 prom act,Rab9 promoter act,FLuc counter
CCc1nc2nc(C)c(NS(=O)(=O)c3ccc(C(C)(C)C)cc3)c(=O)n2[nH]1,/,11.0%,/,/,/,?
CCOc1ccc(-c2nc(SCC(=O)Nc3cc(F)ccc3F)n3[nH]c(=O)cc3n2)cc1,/,/,/,/,/,-1.2%
COc1ccc(-c2coc3cc(OC)cc(O)c3c2=O)cc1,-7.6%,12.6µM*,?,0.631µM*,1µM*,1.51µM*
CN1C(=O)C2CCCCN2c2ccc(C(=O)NCc3ccccc3Br)cc21 (configuration not stated),/,/,/,/,/,-8.9%
C/C(=N/OC(=O)c1ccc(Cl)cc1Cl)c1oc(C)nc1C,/,/,-1.1%,-3.4%,7.1%,7.57µM*
CC(C)(C)C(=O)Nc1nc2ccc(S(C)(=O)=O)cc2s1,-0.7%,7.94µM*,6.0%,?,1.78µM*,?
CCc1cccc(NC(=O)CCNS(=O)(=O)c2ccc3c(c2)CCN3C(C)=O)c1,/,-29.8%,/,/,/,4.5%
Cc1cc(-c2ccc(C(=O)O)s2)cnc1N,-2.7%,12.6µM*,?,?,?,12µM*
COc1ccc(-c2cc(C(=O)Nc3c(C)n(C)n(-c4ccccc4)c3=O)c3ccccc3n2)cc1,/,/,-21.1%,-8.9%,-1.0%,15.1µM*
COc1cccc(OCc2cc(C(=O)N(C)Cc3nccn3C)no2)c1,/,/,?,2.82µM*,1.78µM*,19µM*
O=C(CSc1n[nH]c(-c2ccccc2O)n1)N1CCOCC1,-16.9%,18.0%,8.0%,5.0%,26.6%,19µM*
C=CCn1c(NC(=O)c2ccc(C)cc2)nc2ccccc21,/,/,?,2.82µM*,?,?
Cc1cc(NC(=O)CCn2c(=O)c3cccn3c3cccnc32)ccc1Br,/,/,/,/,/,2.9%
CC(C)N(C(=O)COC(=O)c1ccc(Cl)c(S(N)(=O)=O)c1)C(C)C,-2.2%,0.9%,-3.3%,-4.0%,6.6%,0.4%
COc1cccc2cc(-c3nnc(-c4ccccc4)o3)c(=O)oc12,?,11.2µM*,?,0.501µM*,0.501µM*,0.213µM*
Cc1ccc(-c2nn(-c3ccccc3)cc2C=C2C(=O)CC(C)(C)CC2=O)cc1,1.6%,-16.1%,-0.1%,-2.4%,-1.0%,23.9µM*
Cc1cccc(NC(=O)CSc2nc3ccccc3c3nc(CCn4cncc4C)nn23)c1,/,/,/,/,/,-2.2%
O=C(COC(=O)c1ccccc1Br)NC1CCCC1,/,/,?,29.4%,20.9%,16.9µM*
O=C(N/N=C/c1c[nH]c2ccccc12)c1ccc2c(c1)OCCO2,/,/,?,?,?,0.953µM*
CCOC(=O)CNC(=O)O[C@H]1C(=O)c2ccc(OC)cc2O[C@@H]1c1ccc2c(c1)OCO2,-4.3%,24.1%,/,/,/,/
COc1ccc(-n2ccnc(NCCc3ccc(S(N)(=O)=O)cc3)c2=O)cc1Cl,/,/,/,/,/,-1.8%
Cc1ccc(-n2ncc3c(NCc4cccnc4)ncnc32)c(C)c1,-2.0%,-84.0%,9.9%,-9.4%,-22.4%,-15.0%
COc1ccc(NC(=O)C2CCCN(C(=O)c3cnn(-c4ccccc4)c3-n3cccc3)C2)cc1 (configuration not stated),/,-13.7%,/,/,/,-11.7%
COc1cccc(/C=N/NC(=O)c2ccc3nc[nH]c3c2)c1O,/,/,-2.3%,4.4%,-3.2%,19µM*
Cn1ncc(Cl)c1C(=O)Nc1ccc2c(c1)OCO2,/,/,13.0%,16.6%,18.1%,-10.1%
SMILES,Luc counter,SMN2 splice enh,ELG1 genotox,NPC1 prom act,Rab9 promoter act,FLuc counter
CCOC(=O)c1c(SCC(=O)Nc2nc3ccc(C)cc3s2)nc(=O)[nH]c1C,/,/,/,/,/,-12.8%
O=C(COc1ccc(F)cc1)Nc1ccc(Cl)c(-c2nc3ccccc3[nH]2)c1,/,/,/,/,/,-13.3%
CN(C)S(=O)(=O)Oc1ccsc1C(=O)Nc1cccc(Cl)c1,-1.8%,-20.6%,-4.6%,-0.8%,-8.3%,-3.9%
C(=N\NC1=Nc2cccc3cccc1c23)/c1ccccc1,-1.5%,3.98µM*,?,3.98µM*,4.47µM*,1.69µM*
Cc1ccccc1Nc1oc(-c2ccccc2)nc1-c1ccccc1,-21.8%,-0.4%,/,/,/,/
O=C(N/N=C/c1ccc(-c2ccccc2)o1)c1ccccc1O,/,/,0.2%,11.0%,18.6%,5.36µM*
COc1ccccc1C/C(N)=N/OC(=O)c1cccc([N+](=O)[O-])c1C,2.0%,4.3%,-8.1%,-4.0%,-5.1%,0.8%
Cc1ccc(C(=O)Oc2oc(-c3ccco3)nc2C=Nc2ccccc2)cc1,-19.6%,22.6%,14.4%,28.9%,?,15.1µM*
CC(Sc1nc(-c2ccccc2)c(C#N)c(=O)[nH]1)C(=O)Nc1ccc(F)cc1 (configuration not stated),/,/,/,/,/,16.9µM*
Cc1ccc(Nc2nnc(SCC(=O)c3c(N)n(C4CC4)c(=O)[nH]c3=O)s2)cc1C,/,/,-1.3%,12.3%,2.4%,0.757µM*
O=C(N/N=C(\c1ccccc1)c1cccnc1)c1cccc(F)c1,/,/,16.4µM*,-13.2%,-36.7%,-4.9%
COc1ccc(OCc2cccc(C(=O)O)c2)cc1,?,0.0398µM*,/,0.0006µM*,1µM*,0.0301µM*
CCOc1ccc(/C=C/C(=O)c2ccccc2)cc1,/,/,?,1.12µM*,0.794µM*,0.151µM*
CC1CCN(c2ccc(NC(=O)c3ccc(Br)o3)cc2)CC1,/,/,1.46µM*,1µM*,1µM*,1.9µM*
O=C(NNC1=Nc2cccc3cccc1c23)c1ccccc1Br,-2.4%,-22.8%[1.84 µM],4.2%,0.4%,-0.1%,-0.8%
O=C(COC(=O)c1ccccc1Cl)NCCC1=CCCCC1,-1.5%,7.3%,15.5%,2.9%,16.0%,16.9µM*
Cc1ccc(NC(=O)Cn2c(=O)c(C(F)(F)F)nc3ccccc32)c(C)c1,/,/,/,/,/,2.1%
CC(C)CN(C)C(=O)CCc1nnc(Cc2cccc(C(F)(F)F)c2)o1,0.3%,/,?,?,2.82µM*,23.9µM*
COc1ccccc1NC(=O)Nc1nc(CC(=O)Nc2ccc(N(C)C)cc2)cs1,/,/,?,0.5%,-2.0%,21.3µM*
Cc1ccc2c(Cl)c(C(=O)Nc3ccc4c(c3)OCO4)sc2c1,-1.0%,?,18.1%,?,2µM*,-27.6%
CC(C)c1ccc(NC(=S)NC2CCCCCC2)cc1,2.4%,12.6µM*,?,?,?,16.9µM*
O=C(NCCOc1ccccc1)c1ccccc1Cl,/,/,4.61µM*,0.631µM*,0.447µM*,8.49µM*

# Screening results: PubChem, National Center for Advancing Translational Sciences (NCATS)
